Assay results as given in PubChem BioAssay (NCATS).
Results filed as inconclusive are left out. Activity calls are given as the source filed them. Calls come from the whole dose curve; as a rule, active = well fitted curve in the direction sought with a large enough effect; inconclusive = small, poorly fitted or top-dose-only effect, or another doubt; inactive = no such curve, though single readings can be large; an effect the other way counts as inactive or inconclusive. Peptide text beside a SMILES is read from it.

Assays:
[1] = Quantitative High-Throughput drug screen in 47 multiple myeloma cell lines against the NCATS MIPE library collection: KMS12BM_JCRB cell viability assay (AID 1918971); note: nearly all actives have a fitted effect of over 35% in size
How it was run: (§1)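 CellTiter-Glo luminescence (ATP) after 48 h compound exposure, 37C/5% CO2; 500 cells/well; MIPE 4.0 approved/investigational drugs pinned in; DMSO = 100%, media only = 0% viability.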

[2] = Quantitative High-Throughput drug screen in 47 multiple myeloma cell lines against the NCATS MIPE library collection: KMS12PE_JCRB cell viability assay (AID 1918972); note: nearly all actives have a fitted effect of over 30% in size; for viability: series mostly up to about 46 µM
How it was run: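 Approved and investigational drugs from MIPE 4.0 were added by pin tool to 500 cells per well. After 48 hours at 37C, ATP-based CellTiter-Glo luminescence indicated remaining viability.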

[3] = Quantitative High-Throughput drug screen in 47 multiple myeloma cell lines against the NCATS MIPE library collection: KMS20_JCRB cell viability assay (AID 1918973); note: nearly all actives have a fitted effect of over 45% in size
How it was run: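 Myeloma cells (500 per well) were exposed to MIPE 4.0 compounds by pin transfer and incubated 48 hours at 37C, 5% CO2. Viability was read as ATP by CellTiter-Glo luminescence, normalised to DMSO (100%) and media-only (0%) wells.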

[4] = Quantitative High-Throughput drug screen in 47 multiple myeloma cell lines against the NCATS MIPE library collection: KMS26_JCRB cell viability assay (AID 1918975); note: nearly all actives have a fitted effect of over 45% in size
How it was run: as §1

[5] = Quantitative High-Throughput drug screen in 47 multiple myeloma cell lines against the NCATS MIPE library collection: MOLP8_DSMZ cell viability assay (AID 1918977); note: nearly all actives have a fitted effect of over 45% in size
How it was run: (§2)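 MIPE 4.0 approved/investigational drugs; 500 cells/well; 48 h 37 °C humidified 5% CO2; CTG luminescence readout; DMSO = 100%, media = 0% viability.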

[6] = Quantitative High-Throughput drug screen in 47 multiple myeloma cell lines against the NCATS MIPE library collection: NCIH929_DSMZ cell viability assay (AID 1918978); note: nearly all actives have a fitted effect of over 35% in size
How it was run: as §2

[7] = Quantitative High-Throughput drug screen in 47 multiple myeloma cell lines against the NCATS MIPE library collection: OCIMY1_PLB cell viability assay (AID 1918979); note: nearly all actives have a fitted effect of over 35% in size; for viability: series mostly up to about 46 µM
How it was run: as §2

[8] = Quantitative High-Throughput drug screen in 47 multiple myeloma cell lines against the NCATS MIPE library collection: MM1S_ATCC cell viability assay (AID 1918980); note: nearly all actives have a fitted effect of over 45% in size
How it was run: as §2

[9] = Quantitative High-Throughput drug screen in 47 multiple myeloma cell lines against the NCATS MIPE library collection: MM1R_ATCC cell viability assay (AID 1918981); note: nearly all actives have a fitted effect of over 35% in size
How it was run: as §2

[10] = Quantitative High-Throughput drug screen in 47 multiple myeloma cell lines against the NCATS MIPE library collection: LP1_DSMZ cell viability assay (AID 1918982); note: nearly all actives have a fitted effect of over 35% in size
How it was run: as §2

[11] = Quantitative High-Throughput drug screen in 47 multiple myeloma cell lines against the NCATS MIPE library collection: KMS28PE_JCRB cell viability assay (AID 1918983); note: nearly all actives have a fitted effect of over 35% in size
How it was run: as §2

[12] = Quantitative High-Throughput drug screen in 47 multiple myeloma cell lines against the NCATS MIPE library collection: KMS34_JCRB cell viability assay (AID 1918985); note: nearly all actives have a fitted effect of over 40% in size
How it was run: as §2

[13] = Quantitative High-Throughput drug screen in 47 multiple myeloma cell lines against the NCATS MIPE library collection: OPM1_PLB cell viability assay (AID 1918989); note: nearly all actives have a fitted effect of over 40% in size
How it was run: as §2

[14] = Quantitative High-Throughput drug screen in 47 multiple myeloma cell lines against the NCATS MIPE library collection: SKMM1_PLB cell viability assay (AID 1919863); conditions: SKMM1 myeloma viability, CellTiter-Glo ATP, 48 h; viability: stronger effect = lower value; note: nearly all actives have a fitted effect of over 35% in size; for viability: series mostly up to about 46 µM
How it was run: as §2

[15] = Quantitative High-Throughput drug screen in 47 multiple myeloma cell lines against the NCATS MIPE library collection: U266_ATCC cell viability assay (AID 1919864); note: nearly all actives have a fitted effect of over 35% in size
How it was run: as §2

[16] = Quantitative High-Throughput drug screen in 47 multiple myeloma cell lines against the NCATS MIPE library collection: XG6_PLB cell viability assay (AID 1919865); note: nearly all actives have a fitted effect of over 40% in size
How it was run: as §2

[17] = Quantitative High-Throughput drug screen in 47 multiple myeloma cell lines against the NCATS MIPE library collection: OCIMY5_PLB cell viability assay (AID 1918988); note: nearly all actives have a fitted effect of over 65% in size
How it was run: as §2

[18] = Quantitative High-Throughput drug screen in 47 multiple myeloma cell lines against the NCATS MIPE library collection: MMM1_PLB cell viability assay (AID 1918976); note: nearly all actives have a fitted effect of over 35% in size
How it was run: as §2

[19] = Quantitative High-Throughput drug screen in 47 multiple myeloma cell lines against the NCATS MIPE library collection: L363_DSMZ cell viability assay (AID 1918984); note: nearly all actives have a fitted effect of over 40% in size
How it was run: as §2

[20] = Quantitative High-Throughput drug screen in 47 multiple myeloma cell lines against the NCATS MIPE library collection: OCIMY7_PLB cell viability assay (AID 1918987); note: nearly all actives have a fitted effect of over 65% in size
How it was run: as §2
Potency is the fitted concentration of half-maximal effect.

CCN(CC)CCOc1ccc(Nc2ncc3cc(-c4c(Cl)cccc4Cl)c(=O)n(C)c3n2)cc1
active: Potency [1] 2.35 µM | Potency [2] 0.0105 µM | Potency [3] 0.001 µM | Potency [4] 5.26 µM | Potency [5] 0.059 µM | Potency [6] 1.87 µM | Potency [7] 2.96 µM | Potency [8] 2.35 µM | Potency [9] 1.32 µM | Potency [10] 1.87 µM | Potency [11] 1.18 µM | Potency [12] 0.166 µM | Potency [13] 0.0187 µM | Potency [14] 5.26 µM | Potency [15] 10.5 µM | Potency [16] 0.0296 µM

COC(=O)[C@H](Cc1ccccc1)NC(=O)[C@@H](N)CC(=O)O (H-Asp-Phe-OMe)
active: Potency [16] 14.8 µM
inactive: Potency [1] | Potency [2] | Potency [6] | Potency [7] | Potency [8] | Potency [9] | Potency [10] | Potency [11] | Potency [12] | Potency [13] | Potency [15]

O=c1c(O)c(-c2cc(O)c(O)c(O)c2)oc2cc(O)cc(O)c12
inactive: Potency [2] | Potency [3] | Potency [7]
active: Potency [1] 23.5 µM | Potency [5] 18.7 µM | Potency [9] 20.9 µM | Potency [11] 23.5 µM | Potency [14] 20.9 µM

CC1=C(C(=O)O)N2C(=O)[C@@H](NC(=O)[C@H](N)C3=CCC=CC3)[C@H]2SC1
inactive: Potency [1] | Potency [2] | Potency [4] | Potency [5] | Potency [6] | Potency [7] | Potency [9] | Potency [10] | Potency [12] | Potency [17] | Potency [13] | viability [14] 126%

COc1ccc(C2(C#N)CCC(C(=O)O)CC2)cc1OC1CCCC1 (stereo unspecified)
active: Potency [8] 26.4 µM | Potency [13] 7.43 µM
inactive: Potency [1] | Potency [2] | Potency [4] | Potency [7] | Potency [9] | Potency [10] | Potency [11] | Potency [12] | viability [14] 137%

CN(C)c1ccc2nc3ccc(=[N+](C)C)cc-3sc2c1
active: Potency [1] 4.69 µM | Potency [2] 5.9 µM | Potency [3] 2.64 µM | Potency [4] 1.32 µM | Potency [18] 5.26 µM | Potency [5] 3.32 µM | Potency [6] 6.62 µM | Potency [7] 1.48 µM | Potency [8] 2.64 µM | Potency [9] 1.05 µM | Potency [10] 4.69 µM | Potency [11] 5.9 µM | Potency [19] 3.72 µM | Potency [12] 0.59 µM | Potency [13] 3.72 µM | Potency [14] 1.66 µM | Potency [16] 5.26 µM

Cc1ccc(C)c(OCCCC(C)(C)C(=O)O)c1
active: Potency [6] 23.5 µM | Potency [20] 18.7 µM | Potency [16] 9.35 µM
inactive: Potency [1] | Potency [5] | Potency [7] | Potency [10] | Potency [11] | Potency [12] | viability [14] 118%

COc1c(O)cc2c(c1O)[C@@H]1O[C@H](CO)[C@@H](O)[C@H](O)[C@H]1OC2=O
inactive: Potency [3] | Potency [4] | Potency [6] | Potency [7] | Potency [8] | Potency [9] | Potency [10] | Potency [11] | Potency [19] | Potency [20] | Potency [13] | Potency [15]
active: Potency [1] 4.18 µM

CCCS(=O)c1ccc2nc(NC(=O)OC)[nH]c2c1 (stereo unspecified)
active: Potency [1] 20.9 µM | Potency [4] 10.5 µM | Potency [10] 16.6 µM | Potency [17] 16.6 µM | Potency [14] 10.5 µM
inactive: Potency [6]

NNc1nncc2ccccc12
inactive: Potency [1] | Potency [3] | Potency [4] | Potency [6] | Potency [7] | Potency [8] | Potency [9] | Potency [10] | Potency [11] | Potency [19] | Potency [12] | Potency [13] | viability [14] 116% | Potency [16]

CC(C)c1ccc2c(c1)c(SC(C)(C)C)c(CC(C)(C)C(=O)O)n2Cc1ccc(Cl)cc1
active: Potency [1] 20.9 µM | Potency [18] 2.64 µM | Potency [6] 26.4 µM | Potency [8] 7.43 µM
inactive: Potency [7] | Potency [13]

CCCOc1ccc2nc(NC(=O)OC)[nH]c2c1
active: Potency [1] 0.0066 µM | Potency [4] 1.05 µM | Potency [18] 1.32 µM | Potency [6] 1.48 µM | Potency [9] 0.0083 µM | Potency [11] 0.0066 µM | Potency [12] 0.0059 µM | Potency [17] 0.0026 µM | Potency [13] 0.0187 µM | Potency [14] 0.0093 µM

O=c1c(O)c(-c2ccc(O)cc2O)oc2cc(O)cc(O)c12
inactive: Potency [5] | Potency [7] | Potency [13] | viability [14] 122% | Potency [15]
active: Potency [1] 2.09 µM | Potency [8] 0.833 µM

Nc1ccc(S(N)(=O)=O)cc1
inactive: Potency [1] | Potency [4] | Potency [5] | Potency [6] | Potency [7] | Potency [8] | Potency [9] | Potency [10] | Potency [11] | Potency [20] | Potency [17] | Potency [13] | viability [14] 120% | Potency [15]

C[C@H](Cc1ccc(O)c(O)c1)[C@@H](C)Cc1ccc(O)c(O)c1
active: Potency [1] 16.6 µM | Potency [4] 23.5 µM | Potency [5] 5.26 µM | Potency [6] 9.35 µM | Potency [7] 18.7 µM | Potency [8] 20.9 µM | Potency [9] 20.9 µM | Potency [10] 18.7 µM | Potency [19] 6.62 µM | Potency [12] 16.6 µM | Potency [17] 16.6 µM | Potency [13] 26.4 µM | Potency [14] 18.7 µM | Potency [16] 11.8 µM
inactive: Potency [11]
